Assay results reported in the supplement of paper PMC4466140.

B1: unnamed (peptide)
chain: PKMLPIPSKPTLFDL

target: CaNbp2; experiment: SPOT peptide array binding signal intensity (averaged, normalized) (arbitrary units (background-subtracted, floor 0; scale differs between SH3 domains)); higher = stronger binding of the SH3 domain to the peptide
Method: (§1)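 GST-tagged SH3 domains from S. cerevisiae (Sc), A. gossypii (Ag), C. albicans (Ca) and S. pombe (Sp) were incubated at 10 ug/ml overnight at 4 C on cellulose SPOT membranes carrying 292 synthetic 15-mer peptides mined from the S. cerevisiae proteome (cysteines replaced by serines). Binding was detected with anti-GST antibody, HRP secondary and chemiluminescence, quantified with Genespotter, and reported as normalized spot intensities averaged over biological replicates.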

| Binder | SPOT peptide array binding signal intensity |
| --- | --- |
| B1 | 303 |

target: CaRvs167; experiment: as above
Method: as §1

| Binder | SPOT peptide array binding signal intensity |
| --- | --- |
| B1 | 47 |

target: CaRvs167-3; experiment: as above
Method: as §1

| Binder | SPOT peptide array binding signal intensity |
| --- | --- |
| B1 | ≤ 0 |

target: CaSho1; experiment: as above
Method: as §1

| Binder | SPOT peptide array binding signal intensity |
| --- | --- |
| B1 | 1680 |

target: CaSla1-D1-D2; experiment: as above
Method: as §1

| Binder | SPOT peptide array binding signal intensity |
| --- | --- |
| B1 | 188 |

target: CaSla1-D3; experiment: as above
Method: as §1

| Binder | SPOT peptide array binding signal intensity |
| --- | --- |
| B1 | 116 |

target: ScAbp1; experiment: as above
Method: as §1

| Binder | SPOT peptide array binding signal intensity |
| --- | --- |
| B1 | 14 |

target: ScBbc1; experiment: as above
Method: as §1

| Binder | SPOT peptide array binding signal intensity |
| --- | --- |
| B1 | 0.5 |

target: ScBem1-D1; experiment: as above
Method: as §1

| Binder | SPOT peptide array binding signal intensity |
| --- | --- |
| B1 | ≤ 0 |

target: ScBzz1-D1; experiment: as above
Method: as §1

| Binder | SPOT peptide array binding signal intensity |
| --- | --- |
| B1 | 9 |

target: ScBzz1-D2; experiment: as above
Method: as §1

| Binder | SPOT peptide array binding signal intensity |
| --- | --- |
| B1 | 22 |

target: ScCyk3; experiment: as above
Method: as §1

| Binder | SPOT peptide array binding signal intensity |
| --- | --- |
| B1 | 3 |

target: ScFus1; experiment: as above
Method: as §1

| Binder | SPOT peptide array binding signal intensity |
| --- | --- |
| B1 | 405 |

target: ScHof1; experiment: as above
Method: as §1

| Binder | SPOT peptide array binding signal intensity |
| --- | --- |
| B1 | ≤ 0 |

target: ScHse1; experiment: as above
Method: as §1

| Binder | SPOT peptide array binding signal intensity |
| --- | --- |
| B1 | 73.5 |

target: ScLsb1; experiment: as above
Method: as §1

| Binder | SPOT peptide array binding signal intensity |
| --- | --- |
| B1 | 11.5 |

target: ScLsb2; experiment: as above
Method: as §1

| Binder | SPOT peptide array binding signal intensity |
| --- | --- |
| B1 | ≤ 0 |

target: ScLsb3; experiment: as above
Method: as §1

| Binder | SPOT peptide array binding signal intensity |
| --- | --- |
| B1 | 172 |

target: ScLsb4; experiment: as above
Method: as §1

| Binder | SPOT peptide array binding signal intensity |
| --- | --- |
| B1 | 80 |

target: ScMyo3; experiment: as above
Method: as §1

| Binder | SPOT peptide array binding signal intensity |
| --- | --- |
| B1 | 0.5 |

target: ScMyo5; experiment: as above
Method: as §1

| Binder | SPOT peptide array binding signal intensity |
| --- | --- |
| B1 | 2 |

target: ScNbp2; experiment: as above
Method: as §1

| Binder | SPOT peptide array binding signal intensity |
| --- | --- |
| B1 | 240 |

target: ScPex13; experiment: as above
Method: as §1

| Binder | SPOT peptide array binding signal intensity |
| --- | --- |
| B1 | 229 |

target: ScRvs167; experiment: as above
Method: as §1

| Binder | SPOT peptide array binding signal intensity |
| --- | --- |
| B1 | 30.5 |

target: ScSho1; experiment: as above
Method: as §1

| Binder | SPOT peptide array binding signal intensity |
| --- | --- |
| B1 | 673 |

target: ScSla1-D1-D2; experiment: as above
Method: as §1

| Binder | SPOT peptide array binding signal intensity |
| --- | --- |
| B1 | 179 |

target: ScSla1-D3; experiment: as above
Method: as §1

| Binder | SPOT peptide array binding signal intensity |
| --- | --- |
| B1 | 374 |

target: SpAbp1-D1; experiment: as above
Method: as §1

| Binder | SPOT peptide array binding signal intensity |
| --- | --- |
| B1 | 286 |

target: SpBbc1; experiment: as above
Method: as §1

| Binder | SPOT peptide array binding signal intensity |
| --- | --- |
| B1 | 0.5 |

target: SpBzz1-D1; experiment: as above
Method: as §1

| Binder | SPOT peptide array binding signal intensity |
| --- | --- |
| B1 | 426 |

target: SpBzz1-D2; experiment: as above
Method: as §1

| Binder | SPOT peptide array binding signal intensity |
| --- | --- |
| B1 | 20.5 |

target: SpCyk3; experiment: as above
Method: as §1

| Binder | SPOT peptide array binding signal intensity |
| --- | --- |
| B1 | ≤ 0 |

target: SpHof1; experiment: as above
Method: as §1

| Binder | SPOT peptide array binding signal intensity |
| --- | --- |
| B1 | 154 |

target: SpHof1-2; experiment: as above
Method: as §1

| Binder | SPOT peptide array binding signal intensity |
| --- | --- |
| B1 | 410 |

target: SpHof1-3; experiment: as above
Method: as §1

| Binder | SPOT peptide array binding signal intensity |
| --- | --- |
| B1 | 433 |

target: SpHse1; experiment: as above
Method: as §1

| Binder | SPOT peptide array binding signal intensity |
| --- | --- |
| B1 | 136 |

target: SpLsb1; experiment: as above
Method: as §1

| Binder | SPOT peptide array binding signal intensity |
| --- | --- |
| B1 | 15.5 |

target: SpLsb4; experiment: as above
Method: as §1

| Binder | SPOT peptide array binding signal intensity |
| --- | --- |
| B1 | 402 |

target: SpMyo1; experiment: as above
Method: as §1

| Binder | SPOT peptide array binding signal intensity |
| --- | --- |
| B1 | 82 |

target: SpNbp2; experiment: as above
Method: as §1

| Binder | SPOT peptide array binding signal intensity |
| --- | --- |
| B1 | 55.5 |

target: SpPex13; experiment: as above
Method: as §1

| Binder | SPOT peptide array binding signal intensity |
| --- | --- |
| B1 | 39.5 |

target: SpRvs167; experiment: as above
Method: as §1

| Binder | SPOT peptide array binding signal intensity |
| --- | --- |
| B1 | 45.3 |

target: SpSla1-D1-D2; experiment: as above
Method: as §1

| Binder | SPOT peptide array binding signal intensity |
| --- | --- |
| B1 | 12 |

target: SpSla1-D3; experiment: as above
Method: as §1

| Binder | SPOT peptide array binding signal intensity |
| --- | --- |
| B1 | 132 |
